Experimental data as given in PubChem BioAssay.
Measured potencies and affinities stand elsewhere. The source made the active and inactive calls.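 Rule for the calls: active = earlier screen potentiator hit that boosts the TRPC4 ion channel at some dose, with a dose response; inactive = no potentiation, no dose response, or not a prior hit.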

Biological target: Short transient receptor potential channel 4 (Mus musculus) (UniProt Q9QUQ5)
Assay: potentiation of DAMGO-evoked TRPC4 calcium signal – cell-based, HEK293 TRPC4/mu-opioid, Fluo-4 calcium, EC20 DAMGO, dose response (AID 434941);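 note: calcium entry triggered by an EC20 dose of DAMGO at the co-expressed mu-opioid receptor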
Details: HEK293 TRPC4/mu-opioid cells, Fluo-4 calcium fluorescence; series mostly up to 20 µM

Chain of Short transient receptor potential channel 4 (Mus musculus) (Q9QUQ5 whole entry, looked up): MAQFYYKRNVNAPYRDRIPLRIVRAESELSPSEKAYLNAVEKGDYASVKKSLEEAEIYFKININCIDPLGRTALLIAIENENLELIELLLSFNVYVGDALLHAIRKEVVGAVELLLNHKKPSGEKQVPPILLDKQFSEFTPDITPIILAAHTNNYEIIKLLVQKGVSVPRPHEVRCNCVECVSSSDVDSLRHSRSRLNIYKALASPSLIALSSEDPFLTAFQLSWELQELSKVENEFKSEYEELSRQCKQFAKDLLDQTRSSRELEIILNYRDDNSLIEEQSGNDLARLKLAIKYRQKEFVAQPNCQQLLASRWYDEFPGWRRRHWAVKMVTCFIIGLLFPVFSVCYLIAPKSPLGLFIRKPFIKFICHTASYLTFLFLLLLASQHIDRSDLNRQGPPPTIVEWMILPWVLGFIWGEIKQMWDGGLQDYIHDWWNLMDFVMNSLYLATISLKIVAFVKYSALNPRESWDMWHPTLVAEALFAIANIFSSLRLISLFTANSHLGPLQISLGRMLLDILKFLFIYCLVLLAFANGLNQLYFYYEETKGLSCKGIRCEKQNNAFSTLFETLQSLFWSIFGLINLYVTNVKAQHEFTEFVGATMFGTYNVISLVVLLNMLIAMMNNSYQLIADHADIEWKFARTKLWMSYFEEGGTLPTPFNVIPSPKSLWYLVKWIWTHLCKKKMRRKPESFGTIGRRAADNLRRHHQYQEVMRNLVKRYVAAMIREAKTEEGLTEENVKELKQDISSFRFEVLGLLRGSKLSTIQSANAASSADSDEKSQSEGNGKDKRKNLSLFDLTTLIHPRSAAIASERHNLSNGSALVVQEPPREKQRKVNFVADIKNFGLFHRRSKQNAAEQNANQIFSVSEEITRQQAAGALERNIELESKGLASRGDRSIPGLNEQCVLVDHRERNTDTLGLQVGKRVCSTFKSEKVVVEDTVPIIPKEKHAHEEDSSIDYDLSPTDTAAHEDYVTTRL

Row | Compound | outcome
1 | O=C1/C(=C\c2cc(Cl)c(O)c(Cl)c2)SC(=S)N1Cc1ccccc1 | inactive
2 | COc1ccc(C(=O)NC(=S)NNC(=O)c2c(-c3ccccc3)noc2C)cc1 | inactive
3 | O=C(c1sc2ccccc2c1Cl)N(Cc1ccco1)C1CCS(=O)(=O)C1 (stereo not given) | inactive
4 | Cc1cc(-c2ccc(C)c(S(=O)(=O)NCCCN(Cc3ccccc3)C(C)C)c2)on1 | inactive
5 | CCc1nc(NCCc2ccccn2)c2nnn(Cc3ccccc3F)c2n1 | inactive
6 | CN(C)CCCN(C(=O)c1ccc(S(=O)(=O)N2CCCc3ccccc32)cc1)c1nc2ccc(F)cc2s1 | inactive
7 | CSCCC(NS(=O)(=O)c1ccc2c(c1)c(=O)n(C)c(=O)n2C)C(=O)NC1CCN(Cc2ccccc2)CC1 (stereo not given) | inactive
8 | CCC1(c2ccc(F)cc2)NC(=O)N(CC(=O)c2cc(C)n(C3CC3)c2C)C1=O (stereo not given) | inactive
9 | CN(C)CCCN(C(=O)c1ccc(C(=O)c2ccccc2)cc1)c1nc2ccc(F)cc2s1 | inactive
10 | Cc1ccc(-n2cc(CNCC3CC(=O)N(C4CC4)C3)c(-c3cccc(C)c3)n2)cc1 (stereo not given) | inactive
11 | CC1CCCN(CCCNC(=O)c2ccc3c(c2)N(Cc2ccccc2F)C(=O)c2ccccc2S3(=O)=O)C1 (stereo not given) | inactive
12 | Cc1nc(/N=C(\N)NC(=O)NC2CCCCC2)nc2ccccc12 | inactive
13 | COc1ccc(C(CNC(=O)c2cccc(NS(=O)(=O)c3ccc(C)c(F)c3)c2)N(C)C)cc1 (stereo not given) | inactive
14 | CCN1CCN(c2ccc(S(=O)(=O)N3CCCCC3)cc2NC(=O)COc2ccccc2)CC1 | inactive
15 | CCCN(CCC)CCCNC(=O)C1CCN(S(=O)(=O)c2cccc3nsnc23)CC1 | inactive
16 | c1ccc(Nc2nc(Nc3ccccc3)nc(N3CCNCC3)n2)cc1 | inactive
17 | CN(C)C(CNc1ncnc2sc3c(c12)CCCC3)c1ccco1 (stereo not given) | inactive
18 | CC(=O)Nc1ccc(CN2CCCC(C(=O)c3cccc(C(F)(F)F)c3)C2)cc1 (stereo not given) | inactive
19 | NCCCn1c(C(=O)c2cc(Cl)c(N)c(Cl)c2)c2ccccc2[n+]1[O-] | inactive
20 | CCN1CCN(c2c(Cl)cccc2NC(=O)c2ccc3nsnc3c2)CC1 | inactive

Row | Compound | outcome
21 | COc1ccc(-c2cc(C(=O)NCC(c3ccccc3)N(C)C)c3ccccc3n2)cc1OC (stereo not given) | inactive
22 | O=C(c1sc2ccccc2c1Cl)N(Cc1cccs1)C1CCS(=O)(=O)C1 (stereo not given) | inactive
23 | O=S(=O)(c1ccccc1)c1nnn2c1nc(NC1CCN(Cc3ccccc3)CC1)c1cc(Cl)ccc12 | inactive
24 | CCCc1c(O)nc(SCCN(CCC)CCC)[nH]c1=O | inactive
25 | O=C(CCc1ccccc1)NNC(=S)NC(=O)c1ccc(Cl)cc1 | inactive
26 | CCCCN(C)CCCNC(=O)CN1N=C(c2ccc(Cl)cc2)CCC1=O | inactive
27 | CC1(C)CC(=O)c2cc(C(=O)NCc3ccco3)c(=O)n(-c3ccc(Cl)cc3)c2C1 | inactive
28 | CCOC(=O)C1CCCN(C(c2ccccn2)c2c(C)[nH]c3ccccc23)C1 (stereo not given) | inactive
29 | O=C(Nc1nnc(-c2ccccc2Cl)o1)c1nc2ccccc2s1 | inactive
30 | CCCCC(c1nnnn1CC1CCCO1)N1CCN(c2nc3ccccc3s2)CC1 (stereo not given) | inactive
31 | c1ccc2c(c1)CCN(c1ncnc3c1[nH]c1ccccc13)C2 | inactive
32 | COc1ccc(C(CNCC(=O)Nc2ccccc2F)N(C)C)cc1 (stereo not given) | inactive
33 | O=S(=O)(c1ccc(Cl)cc1)N1CCN2CCCC2C1 (stereo not given) | inactive
34 | COc1cc(OC)c(CN2CCC(Cc3ccccc3)CC2)cc1Br | inactive
35 | CCOC(=O)C1(CCOc2ccccc2)CCN(Cc2ccc(NC(C)=O)cc2)CC1 | inactive
36 | O=C(C1CCCN(Cc2ccccc2)C1)N1CCc2ccccc2C1 (stereo not given) | inactive
37 | Cc1csc2c(N3CCN(C(=S)Nc4ccc(F)cc4F)CC3)ncnc12 | inactive
38 | Cc1ccc(C2(O)CN(c3ccccc3C)C3=[N+]2CCS3)cc1 (stereo not given) | inactive
39 | CCn1cc(CN2CCCC(C(=O)Nc3ccc(-c4nc5ccccc5[nH]4)cc3)C2)c(C)n1 (stereo not given) | inactive
40 | CN(C)C(CNC(=S)Nc1cccc(Cl)c1)c1cccnc1 (stereo not given) | inactive
